The list is not random: actives were taken first. Their share in the collection is about 7.5%.
NPC1 promoter act: activators of NPC1 promoter. Huh7 NPC1 promoter luciferase reporter, 24 h. Potency, µM (top dose mostly 9.22 µM), actives largely listed as activators. 320,000 compounds, 2.4% hits; note: nearly all actives have a fitted effect of over 60% in size
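In 1536-well qHTS, Huh7 cells harboring an NPC1 promoter–luciferase construct received compound for 24 h; activation was quantified by luminescence following luciferase reagent addition.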
Luc counter: counter-screen: inhibitors of Kinase-Glo firefly luciferase | Q27757 | Kinase-Glo luciferase, ATP luminescence, 8 min | Potency, µM (titrated, usually from 38.3 µM), usual class: inhibitors | 200,000 compounds, 0.28% hits; note: nearly all actives have a fitted effect of over 60% in size
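Light output from Kinase-Glo luciferase with luciferin and 10 uM ATP in 50 mM imidazole pH 7.2, KCl, MgCl2, Tween 20, BSA; compound pin-delivered, 8-min ambient incubation, then luminescence read.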
Rab9 promoter act: Rab9 promoter activation; AID 485297; Huh7 Rab9 promoter-luciferase reporter, luminescence, 24 h; Potency, µM (top dose mostly 9.22 µM), hits mostly activators; 320,000 compounds, 2.8% hits; note: nearly all actives have a fitted effect of over 60% in size
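Rab9 promoter-driven luciferase in stably transfected Huh7 cells; 1500 cells/well rested 2 h, exposed to compound in DMSO for 24 h at 37 °C, 5% CO2. Luminescence read 10 min after adding luciferase reagent at ambient temperature.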
SMN2 splice enh: enhancers of SMN2 splice variant expression; Potency, µM (series often up to 46.1 µM), usual class: activators; 210,000 compounds, 2.8% hits; AID 1458; HEK293 SMN2-luciferase splicing reporter, luminescence, 30-36 h; note: nearly all actives have a fitted effect of over 55% in size
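HEK293 cells carry an SMN2 minigene-luciferase reporter in which exon 7 inclusion puts luciferase in frame. Cells were seeded at 2000 cells/well, attached for 10-12 hours, then exposed to compounds for 30-36 hours at 37C before ONE-Glo luminescence.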
FLuc modulator: counter-screen for miR-21 project: firefly luciferase inhibitors or activators; P08659; purified FLuc, Km substrates, luminescence inhibition; Potency, µM (series often up to 57.5 µM), hits mostly inhibitors; 360,000 compounds, 6.9% hits; AID 588342; note: nearly all actives have a fitted effect of over 55% in size
Target sequence (P08659 whole entry, looked up): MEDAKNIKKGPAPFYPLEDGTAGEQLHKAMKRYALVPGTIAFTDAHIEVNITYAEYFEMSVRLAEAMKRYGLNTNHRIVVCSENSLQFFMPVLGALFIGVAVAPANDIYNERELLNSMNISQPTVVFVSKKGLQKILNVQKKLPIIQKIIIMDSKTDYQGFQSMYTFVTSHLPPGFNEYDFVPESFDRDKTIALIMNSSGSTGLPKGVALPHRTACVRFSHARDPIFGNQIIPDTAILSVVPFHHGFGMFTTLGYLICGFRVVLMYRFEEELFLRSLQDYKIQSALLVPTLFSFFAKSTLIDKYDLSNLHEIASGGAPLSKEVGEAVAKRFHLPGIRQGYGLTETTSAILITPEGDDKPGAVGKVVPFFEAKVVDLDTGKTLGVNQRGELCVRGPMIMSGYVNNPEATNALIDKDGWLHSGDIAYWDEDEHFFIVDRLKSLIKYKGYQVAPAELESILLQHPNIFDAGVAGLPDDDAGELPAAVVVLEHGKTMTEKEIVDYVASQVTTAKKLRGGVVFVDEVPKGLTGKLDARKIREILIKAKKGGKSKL
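Purified P. pyralis luciferase (10nM final) with 10uM D-luciferin and 10uM ATP (Km levels) in 50mM Tris acetate pH 7.5, 10mM Mg acetate, 0.01% Tween-20, 0.05% BSA; qHTS 6-point titration, ~60 µM downward; luminescence read.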
ELG1 genotoxic: genotoxicity induction in ELG1-luciferase HEK293T cells; Potency, µM (series often up to 46 µM), hits mostly activators; 330,000 compounds, 1.3% hits; HEK293T ELG1-luciferase reporter, luminescence, 16 h; AID 504466; note: nearly all actives have a fitted effect of over 60% in size
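Luminescence read-out: rising ELG1-luciferase signal, reflecting elevated ELG1 protein under genetic stress, flags genotoxic compounds. Cells were treated for 16 hr at 37 °C before ONE-Glo detection.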
Of the large screens only hits and unclear results are named; the others gave an inactive call. Calls come from the whole dose curve; as a rule, active = well fitted curve in the direction sought with a large enough effect; inconclusive = small, poorly fitted or top-dose-only effect, or another doubt; inactive = no such curve, though single readings can be large; an effect the other way counts as inactive or inconclusive.

NC(=S)N/N=C/c1c(O)ccc2ccccc12	none (no result: Luc counter, SMN2 splice enh)
O=C(Nc1ccc(N2CCCCC2)cc1)c1ccc2c(c1)OCCO2	NPC1 promoter act inconclusive, Rab9 promoter act 1.4µM, FLuc modulator 1.7µM
Cc1cccc(-c2cc3nc(C)cc(NCCCn4ccnc4)n3n2)c1	FLuc modulator 15.1µM, ELG1 genotoxic inconclusive
CS(=O)(=O)N1Cc2ccccc2CC1C(=O)OCC(=O)NCCc1ccc(S(N)(=O)=O)cc1 (stereo not given)	none (no result: NPC1 promoter act, Luc counter, Rab9 promoter act, SMN2 splice enh, FLuc modulator)
CCOc1ccc(NS(=O)(=O)c2ccc3c(c2)NC(=O)CCS3)cc1	none (no result: NPC1 promoter act, Luc counter, Rab9 promoter act, SMN2 splice enh, ELG1 genotoxic)
CCOC(=O)c1sc(N)c(C(=O)Nc2ccccc2)c1C	Rab9 promoter act 2.8µM, FLuc modulator inconclusive (no result: SMN2 splice enh)
CCCCC(CC)COC(=O)c1ccccc1O (stereo not given)	none (no result: NPC1 promoter act, Rab9 promoter act, SMN2 splice enh, FLuc modulator, ELG1 genotoxic)
NC(=O)CSc1oc(-c2cccs2)nc1S(=O)(=O)c1ccc(Br)cc1	none (no result: NPC1 promoter act, Luc counter, Rab9 promoter act, SMN2 splice enh, ELG1 genotoxic)
CC(C)(C)CC(=O)Nc1nnc(SCC(=O)Nc2ccccc2F)s1	none
CCOc1cccc(-c2nc3cc(C)ccc3o2)c1	Rab9 promoter act inconclusive, SMN2 splice enh 13µM, FLuc modulator 0.95µM, ELG1 genotoxic inconclusive
COc1cccc(C(=O)NNC(=S)NC2CCCCC2)c1	NPC1 promoter act inconclusive, Rab9 promoter act 2.2µM, SMN2 splice enh inconclusive, FLuc modulator inconclusive
Cc1ccc2oc(-c3cccc(NC(=O)Cc4ccc(Cl)cc4)c3)nc2c1	none (no result: NPC1 promoter act, Luc counter, Rab9 promoter act, ELG1 genotoxic)
CC(C)c1ccc(-c2c(C#N)c(N)nc(SCC(=O)N3CCCCCC3)c2C#N)cc1	none
CCOc1nc(-c2ccc(OC)cc2)ccc1-c1noc(-c2ccncc2)n1	none
O=C(NCCc1ccccc1)c1cccs1	NPC1 promoter act 2.8µM, Rab9 promoter act 2.8µM, SMN2 splice enh 11µM, FLuc modulator 11µM, ELG1 genotoxic 2.9µM
O=C(NCc1cccs1)c1nn(-c2ccccc2F)nc1CO	none (no result: NPC1 promoter act, Luc counter, Rab9 promoter act, ELG1 genotoxic)
Cc1cc(NC(=O)CCC(=O)N(Cc2ccco2)C2(C(=O)NC3CCCCC3)CCCC(C)C2)no1 (stereo not given)	none (no result: Luc counter, SMN2 splice enh)
O=C1OC(c2ccc(F)cc2)=C/C1=C\c1ccc(O)cc1	FLuc modulator 11µM (no result: Luc counter, SMN2 splice enh)
O=C(Nc1nc(-c2ccccc2)ns1)c1cccs1	NPC1 promoter act inconclusive, Rab9 promoter act inconclusive, SMN2 splice enh 12.6µM, FLuc modulator 15.1µM
COC(OC)c1ccnc(-c2ccc(OC(=O)c3cccs3)cc2)n1	FLuc modulator 21.3µM
Cc1ccc(OC(=O)CSc2nnc(-c3cccs3)o2)c(C)c1	none (no result: NPC1 promoter act, Luc counter, Rab9 promoter act, SMN2 splice enh, ELG1 genotoxic)
O=C1CCOc2cc(OCc3ccccc3)ccc21	NPC1 promoter act 1µM, Luc counter inconclusive, Rab9 promoter act 1µM, SMN2 splice enh 2.2µM, FLuc modulator 1.5µM, ELG1 genotoxic 10µM
O=C(Nc1nccs1)c1ccc2ccccc2n1	NPC1 promoter act 4µM, Rab9 promoter act inconclusive, FLuc modulator 3.4µM, ELG1 genotoxic inconclusive (no result: Luc counter, SMN2 splice enh)
Cc1onc(-c2c(Cl)cccc2Cl)c1C(=O)N=C(N)N1CC(C)OC(C)C1 (stereo not given)	none (no result: Luc counter, SMN2 splice enh)
CCC(Sc1ncnc2c1nnn2-c1ccc(F)cc1)C(=O)OC (stereo not given)	NPC1 promoter act inconclusive, Rab9 promoter act inconclusive, FLuc modulator 5.4µM, ELG1 genotoxic inconclusive
Nc1nc(NCc2ccco2)nc(Nc2ccc(F)cc2)c1[N+](=O)[O-]	none (no result: Luc counter, SMN2 splice enh)
COc1ccc2nc(NC(=O)CSc3nnc4n3C(C)(C)Cc3ccccc3-4)sc2c1	FLuc modulator 6.7µM, ELG1 genotoxic inconclusive
Cc1ccc(C(=O)N(C)c2ccc(OCC(=O)N3c4ccc(C)cc4C4CN(C)CCC43)cc2)cc1 (stereo not given)	Rab9 promoter act inconclusive, SMN2 splice enh 11µM, FLuc modulator 3µM, ELG1 genotoxic inconclusive
O=C(Nc1nc2ccccc2c2nc3ccccc3n12)c1ccc(F)cc1	none
COCCn1c(C)cc(C2=NNC(=NC(C)(C)C)SC2)c1C	NPC1 promoter act inconclusive, Rab9 promoter act inconclusive, FLuc modulator inconclusive, ELG1 genotoxic inconclusive
CCCCOc1ccc(-c2ncc(C(=O)O)c(C)n2)cc1	NPC1 promoter act 0.5µM, Rab9 promoter act 0.56µM, SMN2 splice enh 14µM, FLuc modulator 2.4µM
CC(=O)Cc1nsc(NC(=O)c2ccc(-c3cccc(C(F)(F)F)c3)o2)n1	SMN2 splice enh inconclusive, FLuc modulator 9.5µM
O=C(CSc1nnc(SCc2ccc(Cl)cc2)s1)N/N=C/c1c(Cl)cccc1Cl	none
